Assay [1] is described as follows: qHTS assay to identify small molecule antagonists of the vitamin D receptor (VDR) signaling pathway - cell viability counter screen (AID 743225). Note: nearly all actives have a fitted effect of over 50% in size. The essentials:
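Read-out: CellTiter-Glo luminescence measured 30 min after reagent addition at room temperature. Cells were VDR-bla HEK 293T exposed 16 h at 37C, 5% CO2, to compound with 3 nM final calcitriol agonist.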
For orientation: In qHTS, concentration-response curves come from the screen itself.

Assay [2] is described as follows: qHTS assay to identify small molecule agonists of the NFkB signaling pathway - cell viability counter screen (AID 1159515; calls by dose curve; note: series mostly up to about 61 µM; nearly all actives have a fitted effect of over 55% in size). The essentials:
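Read by CellTiter-Glo luminescence (30 min, room temperature) in the wells also used for the beta-lactamase FRET read. ME-180 NFkB-bla cells at 2,000 per well were plated overnight, then exposed to compound for 5 hr at 37 C.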

Assay [3] can be described thus: qHTS assay to identify small molecule agonists of the endoplasmic reticulum stress response signaling pathway (AID 1159516; active = well fitted activation curve with a large enough effect in the signal ratio in the repeat runs, not every such curve was filed as active; the % refers to the signal ratio). The method, boiled down: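 Ratiometric FRET readout (405 nm excitation; 460 and 530 nm emission) of a beta-lactamase gene driven by the ER stress response element, after 2 hr substrate loading. HeLa ESRE-bla cells were seeded overnight and treated with compounds for only 5 hr at 37 C.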

Assay [4] is described as follows: qHTS assay to identify small molecule antagonists of the retinoid-related orphan receptor gamma (ROR-gamma) signaling pathway - cell viability counter screen (AID 1159520). Note: nearly all actives have a fitted effect of over 50% in size. The essentials: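 Tet-on ROR gamma CHO cells were given compounds for 2 hr, then doxycycline hyclate at 1 uM final, and incubated 16 hr at 37 C. Viability was measured as ATP content by CellTiter-Glo luminescence.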

The target of assay [5] is Nuclear receptor ROR-gamma (Homo sapiens) (UniProt P51449). The assay is described as follows: qHTS assay to identify small molecule antagonists of the retinoid-related orphan receptor gamma (ROR-gamma) signaling pathway (AID 1159521; note: nearly all actives have a fitted effect of over 50% in size; note: potency is the fitted concentration of half-maximal effect). The method, boiled down:
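CHO Tet-on RORγ, RORE-luc reporter. Cpd 2 h pre-incubation, then dox hyclate 1 uM final, 16 h, 37 C/5% CO2. ONE-Glo luminescence; decrease = antagonist.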

Assay [6] is described as follows: qHTS assay to identify small molecule agonists of the AP-1 signaling pathway - cell viability counter screen (AID 1159525; calls by dose curve; note: nearly all actives have a fitted effect of over 55% in size). The essentials:
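Same-well cytotoxicity counter screen of the Tox21 10K library in ME-180 cells. The readout is ATP-dependent luminescence after 5 h compound treatment. Data are normalised to DMSO and tetra n-octyl ammonium bromide controls.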

Assay [7] is described as follows: qHTS assay to identify small molecule agonists of the AP-1 signaling pathway (AID 1159526; calls by dose curve).
A short description of assay [8]: qHTS assay to identify small molecule agonists of the RXR signaling pathway - cell viability counter screen (AID 1159529). Note: series mostly up to about 77 µM; nearly all actives have a fitted effect of over 50% in size. The method, boiled down: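 HEK 293T RXRa-bla cells, 2% CS-FBS; 5 h settle; cpd 16 h 37 C, 5% CO2; CellTiter-Glo 30 min RT, luminescence. Tetraoctyl ammonium bromide as positive control.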
For assay [9], the target named is Retinoic acid receptor RXR-alpha (Homo sapiens) (UniProt P19793). The assay is described as follows: qHTS assay to identify small molecule agonists of the RXR signaling pathway (AID 1159527; calls by dose curve; note: nearly all actives have a fitted effect of over 35% in size; note: potency is the fitted concentration of half-maximal effect). The method, boiled down: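 Read-out: beta-lactamase FRET ratio (405 nm excitation, 460 and 530 nm emission) after 2 hr substrate loading at room temperature. Cells were RXR-alpha-UAS-bla HEK 293T treated with compounds for 16 hr in 2% charcoal-stripped FBS medium.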
Sequence of Retinoic acid receptor RXR-alpha (Homo sapiens) (P19793 whole entry, looked up): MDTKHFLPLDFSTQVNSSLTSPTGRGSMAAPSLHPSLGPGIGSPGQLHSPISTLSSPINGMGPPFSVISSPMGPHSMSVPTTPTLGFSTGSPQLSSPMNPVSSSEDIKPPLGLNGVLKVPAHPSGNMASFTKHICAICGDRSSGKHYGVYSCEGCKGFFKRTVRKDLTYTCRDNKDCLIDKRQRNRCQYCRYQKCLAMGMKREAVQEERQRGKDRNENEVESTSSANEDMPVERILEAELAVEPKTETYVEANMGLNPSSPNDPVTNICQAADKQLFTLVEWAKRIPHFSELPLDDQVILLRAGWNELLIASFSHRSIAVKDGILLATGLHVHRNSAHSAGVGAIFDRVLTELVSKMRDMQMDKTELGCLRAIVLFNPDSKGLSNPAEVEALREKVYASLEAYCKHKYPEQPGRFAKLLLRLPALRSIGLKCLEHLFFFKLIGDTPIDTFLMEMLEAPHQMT

Assay [10] in a line: qHTS assay to identify small molecule agonists of the endoplasmic reticulum stress response signaling pathway - cell viability counter screen (AID 1159517; calls by dose curve). The essentials:
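Steps: seed 1,500 ESRE-bla HeLa cells per well; incubate overnight at 37 C, 5% CO2; add compounds in DMSO for 5 hr; run FRET substrate 2 hr RT; add CellTiter-Glo, wait 30 min, read luminescence.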

Consider 30 compounds from PubChem BioAssay (Tox21).

Values joined by “and” are separate entries in the source; they are usually repeats but may differ in a detail not shown here. Equal values may be shown once. Results filed as inconclusive are left out. Active and inactive are the calls of the source. Unless noted, calls come from the whole dose curve; as a rule, active = well fitted curve in the direction sought with a large enough effect in the repeat runs; inconclusive = weak or mixed curves; inactive = no such curve, though single readings can be large; an effect the other way counts as inactive or inconclusive.

With `COc1c2ccoc2cc2oc(=O)ccc12`, the Potency result in [1], in assay [2], in assay [3], in assay [4], in assay [5] and in assay [6] was “inactive” in each case. For the same compound, the Potency result in [8] is “inactive”. In addition, in assay [7], the compound was classed as inactive.

Turning to `CC(C)c1ccc(C(C)C)cc1`, the Potency result in assay [1], in [2], in [4], in [5], in [6] and in [9] was “inactive” each time. Also, the Potency result in [8] is “inactive”. Also, the outcome in [7] was inactive.

Consider `OCCOCCOCCOCCOCCO`, for which the Potency entry in assay [1], in [2], in [4], in assay [5], in assay [6] and in assay [8] was “inactive” in each case. Also, the compound was classed as inactive in assay [7].

As for `O=c1n(CCCN2CCN(c3cccc(Cl)c3)CC2)nc2ccccn12`, the Potency entry in assay [1], in assay [2], in [10], in assay [4], in assay [5] and in assay [6] was “inactive” throughout. Also, in assay [8], the Potency entry is “inactive”. In addition, the result in assay [7] was inactive.

For `NC1CCCCC1N` (stereo not given), the Potency result in [1], in [2], in [10], in assay [4], in [5] and in assay [6] was “inactive” throughout. Moreover, the Potency result in assay [9] and in assay [8] was “inactive” throughout. Besides, in assay [7], the outcome was inactive.

With `O=C1O[C@H]([C@H](O)CO)C(O)=C1O`, the Potency result in assay [1], in assay [2], in [3], in assay [4], in [5] and in assay [6] was “inactive” each time. Besides, in assay [8], the Potency result is “inactive”. Besides, the call in [7] was inactive.

Turning to `O=C1OC(=O)c2c(Cl)c(Cl)c(Cl)c(Cl)c21`, the Potency result in assay [1], in assay [2], in assay [3], in assay [4], in assay [5] and in assay [6] was “inactive” in each case. Also, the Potency result in assay [8] is “inactive”. In addition, in assay [7], the call was inactive.

On to `Oc1ccc(Cc2ccccc2O)cc1`, for which the Potency entry in assay [1], in assay [2], in [3], in assay [4], in assay [5] and in assay [6] was “inactive” each time. Also, the Potency result in assay [9] and in [8] was “inactive” each time. Besides, the result in assay [7] was inactive.

For `CCCCCCCCO`, the Potency result in assay [1], in assay [2], in assay [10], in [4], in [5] and in assay [6] was “inactive” throughout. Further, the Potency entry in [8] is “inactive”. Also, the call in assay [7] was inactive.

With `COc1ccc([C@@H]2CC(=O)c3c(O)cc(O[C@@H]4O[C@H](CO[C@@H]5O[C@@H](C)[C@H](O)[C@@H](O)[C@H]5O)[C@@H](O)[C@H](O)[C@H]4O)cc3O2)cc1OC`, the Potency entry in assay [1], in assay [2], in assay [4], in assay [5], in assay [6] and in [9] was “inactive” in each case. For the same compound, the Potency result in assay [8] was “inactive”. Further, in assay [7], the compound was called inactive.

Turning to `CC(=O)c1nccs1`, the Potency result in assay [1], in assay [2], in assay [10], in assay [4], in assay [5] and in assay [6] was “inactive” each time. For the same compound, the Potency entry in assay [8] is “inactive”. In addition, the outcome in assay [7] was inactive.

Consider `Cc1ccc([N+](=O)[O-])cc1N`, for which the Potency entry in assay [1], in assay [2], in assay [3], in [4], in assay [5] and in assay [6] was “inactive” in each case. For the same compound, in [8], the Potency entry is “inactive”. For the same compound, in assay [7], the call was inactive.

`NC(=O)c1ncn([C@@H]2O[C@H](CO)[C@@H](O)[C@H]2O)n1`: the Potency result in assay [3], in assay [10], in assay [4], in assay [6], in assay [9] and in [8] was “inactive” in each case. Moreover, the Potency in assay [5] is 4.56 µM (active) and 3.76 µM (active). Moreover, the compound was classed as inactive in [7].

`CC(C)=CCC/C(C)=C/C=O`: the Potency result in assay [1], in assay [2], in assay [3], in assay [4], in [5] and in assay [6] was “inactive” each time. Also, the Potency result in assay [8] is “inactive”. For the same compound, the compound was called inactive in [7].

In the case of `Nc1nc(N)c2nc(-c3ccccc3)c(N)nc2n1`, the Potency result in [1], in [2], in assay [10], in assay [4], in assay [5] and in [6] was “inactive” in each case. The Potency result in assay [8] is “inactive”. Further, the Potency in assay [9] is 19 µM (active).

As to `O=Cc1ccc(CO)o1`, the Potency entry in assay [1], in assay [2], in [3], in assay [4], in assay [5] and in [6] was “inactive” throughout. For the same compound, in assay [8], the Potency entry was “inactive”. Besides, in assay [7], the outcome was inactive.

As to `Cc1cc(CC(=O)O)n(C)c1C(=O)c1ccc(Cl)cc1`, the Potency result in assay [1], in [2], in [10], in [4], in [5] and in assay [6] was “inactive” throughout. Besides, the Potency result in assay [9] and in assay [8] was “inactive” in each case. In addition, the outcome in assay [7] was inactive.

In the case of `O=C(O)C1=NN(c2ccc(S(=O)(=O)O)cc2)C(=O)C1`, the Potency entry in assay [1], in [2], in assay [4], in [5], in [6] and in assay [8] was “inactive” throughout. In addition, the outcome in [7] was inactive.

For the compound `CC(=O)CC(=O)N(C)C`, the Potency entry in assay [1], in assay [2], in assay [3], in assay [4], in assay [5] and in [6] was “inactive” in each case. In addition, the Potency result in [8] is “inactive”. In addition, the outcome in assay [7] was inactive.

On to `Brc1ccc(Oc2ccc(Br)cc2)cc1`, for which the Potency entry in assay [1], in assay [2], in [4], in assay [5], in [6] and in [8] was “inactive” throughout. Besides, in [7], the outcome was inactive.

Regarding `CC(=O)OC(C)(C)C1CC=C(C)CC1` (stereo not given), the Potency entry in assay [1], in assay [2], in [4], in assay [5], in [6] and in assay [9] was “inactive” throughout. Further, the Potency entry in [8] is “inactive”. The compound was called inactive in assay [7].

In the case of `COc1c(Cl)ccc(Cl)c1C(=O)O`, the Potency entry in assay [1], in [2], in assay [4], in assay [5], in assay [6] and in assay [9] was “inactive” each time. In assay [8], the Potency entry is “inactive”. Moreover, in [7], the result was inactive.

For `COC(=O)/C=C\C(=O)OC`, the Potency result in assay [1], in [2], in assay [10], in assay [4], in assay [5] and in assay [6] was “inactive” each time. Also, the Potency entry in [9] and in assay [8] was “inactive” in each case. The compound was called inactive in assay [7].

On to `CCCOCC(C)O` (stereo not given), for which the Potency result in assay [1], in assay [3], in assay [10], in assay [4], in assay [5] and in assay [6] was “inactive” in each case. For the same compound, the Potency entry in assay [9] and in [8] was “inactive” in each case. In assay [7], the result was inactive.

Turning to `CCCCCCCCC(=O)O`, the Potency entry in assay [1], in assay [10], in [4], in [5], in [6] and in assay [8] was “inactive” throughout. Moreover, the call in assay [7] was inactive.

With `CCCCCCC(=O)O`, the Potency entry in assay [1], in [10], in assay [4], in [5], in [6] and in assay [8] was “inactive” throughout. The outcome in [7] was inactive.

With `O=C(O)Cc1c[nH]c2ccccc12`, the Potency result in assay [1], in assay [3], in [10], in assay [4], in assay [5] and in [6] was “inactive” each time. Also, the Potency result in assay [8] was “inactive”. The compound was called inactive in assay [7].

Regarding `C=C(CC(=O)O)C(=O)O`, the Potency entry in assay [1], in [10], in assay [4], in [5], in [6] and in [9] was “inactive” each time. Further, the Potency result in [8] was “inactive”. Also, in assay [7], the compound was classed as inactive.

For the compound `CN1Cc2c(N)cccc2C(c2ccccc2)C1` (stereo not given), the Potency result in assay [1], in assay [4], in [5], in assay [6], in [9] and in assay [8] was “inactive” throughout. In assay [7], the result was inactive.

With `CC(C=O)Cc1ccc(C(C)(C)C)cc1` (stereo not given), the Potency entry in assay [1], in [3], in assay [10], in [4], in assay [5] and in assay [6] was “inactive” throughout. Also, the Potency result in assay [9] and in [8] was “inactive” throughout. In [7], the result was inactive.
